The list is a sample of the results.
aSyn 5UTR act – Activators via SNCA 5'UTR binding, MLPCN | alpha-synuclein 5'UTR reporter, activators screen | activity score, % (tested at 7.5 µM), hits read low | 300,000 compounds, 7.1% hits; in the data active = activity score below about -60%
The depositor's hits bear a star.

SMILES | aSyn 5UTR act
Cc1[nH]nc2nc(SCC(=O)NC3CCCCC3)n(-c3ccc(Br)cc3)c(=N)c12 | 59
COc1ccc(NC(=O)c2cc3ccccc3o/c2=N\NS(=O)(=O)c2ccc(C)cc2)cc1 | -133*
COc1cccc(-c2ccc(SCc3ccccn3)nn2)c1 | -84*
C/C(=N\NC(=O)c1ccccc1)c1nc2ccccc2n1C | 62
COCCNC(=O)C(c1ccncc1)N(Cc1ccccc1)C(=O)Cn1nnc2ccccc21 (centres undefined) | -82*
CCCCCC(=O)Nc1ccc2oc(-c3cccnc3)nc2c1 | -75*
C/C(=N\Nc1ccc2nncn2n1)c1ccccn1 | 94
CN(C)c1ccc(CNc2ncc(Br)cc2Br)cc1 | -98*
BrC(=C\c1ccccc1)/C=N/N1CCN(c2ccccn2)CC1 | -70*
CCN(CC)c1ccc(NC(=S)NC(=O)C2CCC2)cc1 | -64*
Cc1cccc(OCC(=O)N2CCC(c3ccccc3)C2)c1 (centres undefined) | -158*
COC(=O)c1ccc2nc(NC(=O)C3CCCCC3)sc2c1 | -105*
CC(=O)Nc1sc(C)c(C)c1C(=O)OCCOc1ccccc1 | -130*
CC1CCN(c2nc3ccc(C(=O)NCCCN4CCCCC4C)cc3s2)CC1 (centres undefined) | -277*
CCOc1cc(/C=N/Nc2cc(C)nc(-n3nc(C)cc3C)n2)ccc1O | 68
Fc1ccccc1Nc1n[nH]c(=S)s1 | -64*
O=C(O)CCC(=O)Nc1cccc2cccnc12 | -114*
O=C1CCCc2nc3c(cc21)C(O)Oc1c-3ccc2ccccc12 (centres undefined) | -118*
N/C(=N\OC(=O)c1cccc([N+](=O)[O-])c1)c1cccnc1 | -189*
O=C(c1cc(-c2ccc(O)cc2)on1)N1CCCCCC1 | -94*
NC(=O)c1ccc(-c2ncc(-c3ccccc3)o2)cc1 | -68*
O=C(Nc1ccc2c(c1)OCCO2)C1CC(c2ccccc2Cl)=NO1 (centres undefined) | -124*
O=C(Nc1ccccc1OC(=O)c1ccc(Cl)cc1)c1ccc(Cl)cc1 | -343*
Cn1c(SCc2c(Cl)cccc2Cl)nnc1-c1cccs1 | -62*
c1ccc(-c2ccc3ccccc3n2)cc1 | -191*
SMILES | aSyn 5UTR act
Nc1nc(N)nc(-c2ccc(Cl)cc2)n1 | -112*
COc1cc(OC)c2c(c1)O/C(=C\c1ccccc1)C2=O | -154*
COc1ccc(/C=N/NC2=NCCCCC2)cc1 | -86*
CC(C)c1ccc(OCC(=O)N2CCCCCC2)c(Br)c1 | -132*
O=C(/C=C/c1ccccc1Cl)NCc1cccs1 | -101*
Cc1ccc2nc(-c3ccc(NS(=O)(=O)c4c(C)n(C)c(=O)n(C)c4=O)cc3)sc2c1 | -94*
O=C(Nc1nc(-c2ccccc2)cs1)c1ccc(Br)o1 | -79*
O=C(c1ccc2c3n(nc2c1)-c1ccc(Cl)cc1CO3)N1CCOCC1 | -109*
Cc1nnc(SCCC(=O)Nc2nc(-c3ccccc3)ns2)s1 | -86*
CCCn1nnnc1SCC(=O)c1ccc2c(c1)OCCO2 | -83*
Cc1cccc(Nc2nc(N)nc(CSc3nccn3C)n2)c1 | -99*
COc1ccccc1Nc1nc2c(s1)CCC2 | -68*
COc1ccc(C(=O)NCC(=O)N/N=C/C(C)=C/c2ccco2)cc1OC | -62*
O=C(CSc1nc2ccccc2[nH]1)c1ccco1 | -127*
N=c1oc2cc(O)ccc2cc1C(=O)Nc1ccc(F)cc1 | -148*
O=C(CSc1cn(Cc2ccccc2)c2ccccc12)Nc1nccs1 | -168*
Cc1cc(C(=O)N/N=C/c2cccc(Cl)c2Cl)no1 | -108*
COCCCNC(=O)C(=O)Nc1ccc2c(c1)N(S(=O)(=O)c1cccs1)CCC2 | 57
Cc1cc(NC(=O)c2cccc(Oc3ccccc3)c2)n[nH]1 | -109*
O=C(CSc1nccn1-c1ncc(C(F)(F)F)cc1Cl)c1ccc(Cl)cc1 | -127*
COc1ccc(-n2cnc3sc4c(c3c2=O)CCCC4)cc1 | -88*
O=C(Nc1cccc(NC(=O)c2cc([N+](=O)[O-])ccc2Cl)n1)c1cc([N+](=O)[O-])ccc1Cl | 48
Cc1[nH]n(-c2ccccc2)c(=O)c1N=Nc1ccccc1 | -182*
COc1ccc(C(=O)Cn2cnc3ccccc3c2=O)c(OC)c1 | -96*
Cn1c(SCc2ccccc2)nnc1-c1ccc(O)cc1 | -76*
SMILES | aSyn 5UTR act
c1ccc(-n2ncc3c(NCCN4CCCCC4)ncnc32)cc1 | -133*
O=C(O)c1cccc(Nc2ncnc3c2cnn3-c2ccccc2)c1 | -101*
COc1ccc(-c2nnc(NC(=O)c3ccc(S(=O)(=O)N4COCC4(C)C)cc3)o2)cc1 | 76
Cc1cc2sc3ccc(C#CC4(O)CCCCC4)cc3c(=O)c2cc1C | 102
COc1ccc2oc(C(=O)NCC3CCCO3)c(C)c2c1 (centres undefined) | -126*
Fc1cccc(Cl)c1Cn1nnc(-c2ccc3c(c2)OCO3)n1 | -97*
Cc1nc2oc3ccc(Cl)cc3c(=O)c2cc1C(=O)O | -62*
Cc1ccc(N2CN=c3s/c(=C\c4ccccn4)c(=O)n3C2)cc1 | -63*
CCCCc1ccc(Nc2ncccc2C#N)cc1 | -87*
COc1ccc(NC(=O)c2cc3cccc(OC)c3oc2=Nc2ccc(C(=O)O)cc2)cc1OC | -116*
CCOc1ccc(NC(=S)NC(=O)c2ccco2)cc1 | -250*
COc1ccc(/C=C/C(=O)Nc2ccccc2C(F)(F)F)cc1 | -141*
c1ccc(SCc2nc(-c3ccccn3)no2)cc1 | -146*
COc1ccc2c(C(=O)CN3CCSCC3)c[nH]c2c1 | -63*
O=C(Nc1cccc(NC(=O)c2ccc(-c3ccc(Br)cc3)o2)c1)c1ccco1 | -95*
O=C(NCCCN1CCOCC1)c1cc(-c2ccccc2)on1 | -113*
CC1(C)Cc2c(sc(NC(=O)COc3cccc4ccccc34)c2C#N)C(C)(C)N1 | 72
CC1=NN(c2ccccc2)C(=O)/C1=C/c1ccc[nH]1 | -181*
FC(F)(F)c1cccc(N2Cc3ccccc3C2)c1 | -72*
Cc1cc(C(=O)Nc2ccc([N+](=O)[O-])cn2)cs1 | -137*
COc1cc(C(=O)Nc2ccccc2C(=O)Nc2ccccn2)cc(OC)c1OC | -67*
CC(=O)c1sc(NC(=O)c2ccc(Br)o2)nc1C | -77*
CCc1nc(-c2cc3ccc(C)cc3[nH]c2=O)no1 | -84*
CS(=O)(=O)c1cnc2c(-c3ccc(F)cc3)cnn2c1N | -106*
Cc1cccc(-c2noc(Cc3ccc(Cl)cc3)n2)c1 | -98*
SMILES | aSyn 5UTR act
O=C(c1ccccc1Oc1nnnn1-c1ccccc1)N1CCOCC1 | -77*
Fc1ccc(-c2nnc(CSc3nnc4ccccn34)o2)cc1 | -116*
COc1ccc(Nc2nc(-c3cc4cccc(OC)c4oc3=O)cs2)cc1 | -83*
CCc1nonc1NC(=O)c1oc2ccc(C)cc2c1C | -112*
O=C(NCCc1ccc2c(c1)OCCO2)c1ccccc1F | -110*
Cc1cccc(NC(=O)c2cnn3ccccc23)c1C | -85*
O=C(NCc1ccco1)c1ccc2ccccc2c1 | -64*
Fc1cccc(Nc2ncnc3c2cnn3-c2ccccc2)c1 | -173*
CC(C)(C)c1ccc(/C=C(\c2nc3ccccc3[nH]2)S(=O)(=O)c2ccccc2)cc1 | -78*
CCOC(=O)c1sc(=NC(=O)/C=C/c2ccccc2)n(C)c1C | -111*
Cc1ccc(-c2cc(C(=O)NCc3cnn(C)c3C)c3cc(Br)ccc3n2)cc1 | -64*
Cn1cccc1/C=N/NC(=O)c1cccs1 | -70*
CCN(CC)C(=O)COc1ccc(-c2ccccc2)cc1 | -116*
Cc1nn(-c2ccc(Br)cc2)c(=O)c2ccccc12 | -113*
COc1cc(/C=C/c2ccc(O)cc2)cc(OC)c1 | -156*
Fc1ccc(/C=N/NC2=Nc3cccc4cccc2c34)cc1 | -294*
Cc1ccc(-c2onc3ccc(C=O)cc23)cc1 | -139*
COc1ccc(/C=C/C(=O)c2ccc(OC)cc2OC)cc1 | -114*
O=C(Nc1ccccn1)c1ccc(S(=O)(=O)N2CCCCCC2)cc1 | -87*
C/C(=N\Nc1cc(N2CCOCC2)ncn1)c1ccccc1 | -79*

Source: PubChem (Broad Institute)
